FEN1 inhibitor: qHTS Assay for the Inhibitors of Human Flap endonuclease 1 (FEN1) | Potency, µM (highest dose often 114 µM), for the others: top-dose activity change, negative = inhibition, hits mostly inhibitors | Recombinant FEN1 flap cleavage, fluorescence, 15 min | P39748 | 390,000 compounds, 0.35% hits | AID 588795, 2011; also: potency is read from the fitted curve at half-maximal effect; % is scaled to controls: 0 for no effect and ±100 for the full control effect; nearly all actives have a fitted effect of over 65% in size
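Quantitative HTS format: each compound was titrated, incubated with 10 nM nuclease for 15 min at room temperature, then challenged with flap substrate at 50 nM final. Signal change over 15 min gave concentration–effect curves.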
Tb PFK inh: qHTS Assay to Find Inhibitors of T. brucei phosphofructokinase. ATP-dependent 6-phosphofructokinase (Trypanosoma brucei brucei), O15648. T. brucei PFK, ADP-Glo luminescence. AID 485367, 2010. 330,000 compounds, 0.17% hits. Potency, µM (top dose mostly 57.5 µM), without a hit: at the top dose activity, negative = inhibition, most hits filed as inhibitors;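 also: potency is read from the fitted curve at half-maximal effect; 0% = uninhibited 1x PFK enzyme wells and -100% = no-enzyme wells; nearly all actives have a fitted effect of over 60% in size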
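1.25 nM PFK with 0.5 mM F6P and 0.1 mM ATP in 0.1 M TEA pH 8.0, 5 mM MgCl2, incubated 45 min at room temperature; ADP measured by ADP-Glo luminescence; compounds titrated up to 57 uM.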
TDP1 block: qHTS Assay for Inhibitors of Tyrosyl-DNA Phosphodiesterase (TDP1); Tyrosyl-DNA phosphodiesterase 1 (Homo sapiens), Q9NUW8; Potency, µM (highest dose often 130 µM), for inactives: at the highest dose activity change, negative = inhibition, actives largely listed as inhibitors; recombinant TDP1, AlphaScreen DNA substrate cleavage; 350,000 compounds, 0.28% hits; also: potency is read from the fitted curve at half-maximal effect; % is scaled to controls: 0 for no effect and ±100 for the full control effect; nearly all actives have a fitted effect of over 40% in size
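Recombinant human Tdp1 (E. coli-expressed, 1 nM final) preincubated with compounds 15 min at room temperature, then 5'-biotin/3'-phosphotyrosine-FITC DNA substrate (15 nM final) added for 5 min. AlphaScreen beads (10 ug/ml final) added 10 min; cleavage lowers signal.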
WRN helicase inh-1: qHTS for Inhibitors of WRN Helicase | WRN helicase unwinding, fluorescent forked duplex, kinetic | Bifunctional 3'-5' exonuclease/ATP-dependent helicase WRN (Homo sapiens), Q14191 | Potency, µM (doses to about 114 µM), without a hit: top-dose activity change, negative = inhibition, most hits filed as inhibitors | 360,000 compounds, 0.46% hits; also: potency is read from the fitted curve at half-maximal effect; % is scaled to controls: 0 for no effect and ±100 for the full control effect; nearly all actives have a fitted effect of over 55% in size
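Enzyme (20 nM final) and test compound sit together 15 min at room temperature before substrate addition. Substrate is a single-forked duplex oligonucleotide (100 nM) labelled with fluorophore and quencher, with 2 mM ATP; helicase unwinding raises red fluorescence, read kinetically.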
PI5P4Ka inh: qHTS for Inhibitors of phosphatidylinositol 5-phosphate 4-kinase (PI5P4K); Phosphatidylinositol 5-phosphate 4-kinase type-2 alpha (Homo sapiens), P48426; max response, %; 330,000 compounds, 1.2% hits; PI5P4Kalpha enzyme, ADP-Glo luminescence, 60 min; stronger effect = lower value; active = max response of -50% or lower; inconclusive = between -30% and -50%; inactive = -30% or higher; also: value at the top dose of about 77 µM; % is scaled to controls: 0 for no effect and ±100 for the full control effect
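Quantitative HTS of the MLSMR library against PI5P4Kalpha with substrate. ATP added last at 5 microM final; room temperature, 60 minutes. Remaining ATP depleted, ADP converted and read as luminescence.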
PGK inhibitor: qHTS Assay to Find Inhibitors of Phosphoglycerate Kinase | Phosphoglycerate kinase, glycosomal (Trypanosoma brucei brucei), P07378 | PGK/GAPDH coupled, Kinase-Glo luminescence, 60 min | Potency, µM (top dose mostly 57.5 µM), without a hit: at the highest dose activity change, negative = inhibition, usual class: inhibitors | 380,000 compounds, 0.043% hits; also: potency is read from the fitted curve at half-maximal effect; % is scaled to controls: 0 for no effect and ±100 for the full control effect; nearly all actives have a fitted effect of over 60% in size
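Recombinant glycosomal PGK reaction used 1,3-bisphosphoglycerate generated in-well by GAPDH (100nM final) in 100mM TEA pH 7.6, 5mM MgCl2, 0.01% Tween-20. After 60 minutes at room temperature, ATP was read by Kinase-Glo Plus luminescence end-point.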
WRN helicase inh-2: qHTS for Inhibitors of WRN Helicase: Confirmatory Assay for Cherry-picked Compounds. WRN helicase DNA unwinding, fluorescence kinetic. Potency, µM (highest dose often 57.1 µM), for the others: at the highest dose activity, negative = inhibition, most hits filed as inhibitors. shares compounds with WRN helicase inh-1. AID 720497, 2013. 610 compounds, 63% hits; also: potency is read from the fitted curve at half-maximal effect; nearly all actives have a fitted effect of over 65% in size
TO DNA binding: qHTS for Inhibitors of WRN Helicase: Thiazole Orange DNA Binding Counterscreen | shares compounds with WRN helicase inh-1 | thiazole orange DNA binding displacement, fluorescence | AID 720499, 2013 | 610 compounds, 10% hits | Potency, µM (titrated, usually from 57.1 µM), without a hit: at the highest dose activity change, negative = inhibition, hits mostly inhibitors;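 also: drop in dye fluorescence marks compound binding to DNA; potency is read from the fitted curve at half-maximal effect; % is scaled to controls: 0 for no effect and ±100 for the full control effect; nearly all actives have a fitted effect of over 60% in size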
BLM counter: qHTS for Inhibitors of WRN Helicase: BLM Helicase Counterscreen for WRN Inhibitors | shares compounds with WRN helicase inh-1 | Recombinant BLM helicase DNA unwinding, red fluorescence | Potency, µM (highest dose often 57.1 µM), without a hit: at the top dose activity change, negative = inhibition, usual class: inhibitors | 610 compounds, 60% hits | AID 720503, 2013; also: potency is read from the fitted curve at half-maximal effect; nearly all actives have a fitted effect of over 60% in size
Target sequence (P54132 whole entry, looked up): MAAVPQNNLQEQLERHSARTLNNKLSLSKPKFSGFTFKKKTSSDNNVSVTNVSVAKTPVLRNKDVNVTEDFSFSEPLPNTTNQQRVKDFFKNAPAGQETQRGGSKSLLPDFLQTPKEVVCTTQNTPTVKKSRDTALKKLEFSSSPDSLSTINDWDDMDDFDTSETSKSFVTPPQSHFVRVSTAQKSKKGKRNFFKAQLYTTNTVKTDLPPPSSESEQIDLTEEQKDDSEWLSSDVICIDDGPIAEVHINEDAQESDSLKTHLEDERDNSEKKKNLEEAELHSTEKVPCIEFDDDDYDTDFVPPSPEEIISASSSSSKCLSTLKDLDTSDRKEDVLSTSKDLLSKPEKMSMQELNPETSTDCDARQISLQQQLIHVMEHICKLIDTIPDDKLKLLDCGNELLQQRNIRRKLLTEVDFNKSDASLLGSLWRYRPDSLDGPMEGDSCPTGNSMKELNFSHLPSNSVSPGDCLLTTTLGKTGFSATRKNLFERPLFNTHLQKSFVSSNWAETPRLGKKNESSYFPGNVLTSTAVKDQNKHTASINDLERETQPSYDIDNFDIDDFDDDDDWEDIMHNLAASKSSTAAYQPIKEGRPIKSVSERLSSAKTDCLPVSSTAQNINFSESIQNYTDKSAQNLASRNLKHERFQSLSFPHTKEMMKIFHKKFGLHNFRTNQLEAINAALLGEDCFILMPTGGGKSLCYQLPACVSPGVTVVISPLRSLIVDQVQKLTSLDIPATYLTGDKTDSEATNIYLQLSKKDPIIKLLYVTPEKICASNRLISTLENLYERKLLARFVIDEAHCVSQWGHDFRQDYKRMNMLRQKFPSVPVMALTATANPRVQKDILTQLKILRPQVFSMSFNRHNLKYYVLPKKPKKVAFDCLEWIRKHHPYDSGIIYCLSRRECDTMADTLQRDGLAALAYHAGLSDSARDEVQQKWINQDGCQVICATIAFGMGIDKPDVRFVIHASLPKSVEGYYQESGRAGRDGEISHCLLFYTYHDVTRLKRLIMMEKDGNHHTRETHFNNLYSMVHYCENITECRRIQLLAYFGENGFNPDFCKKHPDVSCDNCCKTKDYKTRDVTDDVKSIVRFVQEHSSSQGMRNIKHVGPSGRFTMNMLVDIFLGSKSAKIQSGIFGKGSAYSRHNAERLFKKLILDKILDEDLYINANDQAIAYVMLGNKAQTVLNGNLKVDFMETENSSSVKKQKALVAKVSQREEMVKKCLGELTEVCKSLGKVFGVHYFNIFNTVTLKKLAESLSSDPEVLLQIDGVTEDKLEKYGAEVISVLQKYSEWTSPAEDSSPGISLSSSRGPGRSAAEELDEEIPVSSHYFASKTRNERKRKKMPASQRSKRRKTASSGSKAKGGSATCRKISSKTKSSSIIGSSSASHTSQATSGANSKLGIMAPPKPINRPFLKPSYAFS
ADP-Glo counter: qHTS for Inhibitors of PI5P4K: ADP-Glo counter assay; shares compounds with PI5P4Ka inh; ADP-Glo detection counter-screen, luciferase luminescence, no enzyme; Potency, µM (doses to about 76.9 µM), for inactives: top-dose activity change, negative = inhibition, most hits filed as inhibitors; 1,100 tested, under 10 active
Active calls of the source: *; i = inactive; ? = inconclusive; / = no result given; [ ] = dose if it differs, or a comment. Compounds with a hit are over-represented: about 1.5% of the library has one in this group of screens. Unless noted, calls follow the shape of the dose curve; as a rule, active = well fitted curve in the direction sought with a large enough effect; inconclusive = small, poorly fitted or top-dose-only effect, or another doubt; inactive = no such curve, though single readings can be large; an effect the other way counts as inactive or inconclusive.

SMILES | FEN1 inhibitor | Tb PFK inh | TDP1 block | WRN helicase inh-1 | PI5P4Ka inh | PGK inhibitor | WRN helicase inh-2 | TO DNA binding | BLM counter | others
N#Cc1c([N+](=O)[O-])cc([N+](=O)[O-])cc1S(=O)(=O)Cc1ccccc1 | 79µM* | -19% | 5% | 11µM* | -8 | 2% | -24% | ? | -24%
O=C(O)CCC(=O)N1CCC(n2nnc3cc(C(F)(F)F)ccc32)CC1 | -5% | 0% | -2% | -6%[11.6 µM] | -24 | 4% | / | / | / | ADP-Glo counter=2%
COc1cc(Br)cc(CNc2ccc(F)c([N+](=O)[O-])c2)c1O | -2% | ? | -4% | -9% | -28 | 1% | / | / | / | ADP-Glo counter=0%
COC(=O)c1ccc(N2NC(=O)/C(=C/c3ccc(-c4ccc(Cl)c(C(=O)O)c4)o3)C2=O)cc1 | ? | 11% | / | 35µM* | ? | ? | 17µM* | ? | 22µM*
Cc1ccc(-c2cc(C(=O)O)c3cc(Br)ccc3n2)o1 | -14% | -22% | / | 35µM* | -69* | -13% | 15µM* | -10% | ? | ADP-Glo counter=0%
O=c1n(-c2ccccc2)c(=O)n2n1CC[C@H]1/C(=N\OCc3ccccc3)[C@H]3O[C@@H]3[C@@H](O)[C@@H]12 | / | / | 5%[21 µM] | / | / | / | / | / | /
Cc1cccc(C2Nc3ccccc3C(=O)N2c2ccc(F)cc2)n1 (centres undefined) | 5% | -4% | 0% | 1% | 1 | -3% | / | / | / | ADP-Glo counter=2%
CSc1nc(SCCO)c2sc3nc(-c4ccco4)c4c(c3c2n1)CC(C)(C)OC4 | -1% | ? | / | 50µM* | / | -2% | 7.6µM* | 15µM* | 2.2µM*
O=C(N/N=C/c1ccc(O)c(O)c1)N/N=C/c1ccc(O)c(O)c1 | 2.5µM* | ? | / | 4µM* | -69* | ? | 0.96µM* | ? | 1.1µM*
CCOC(=O)C1=C(C)N=c2s/c(=C/c3ccc(OCC(=O)O)c(OC)c3)c(=O)n2C1c1ccc(Cl)cc1 (centres undefined) | 50µM* | / | / | 28µM* | ? | 14µM* | 12µM* | 465% | 7.6µM*
COc1ccc(OCc2cc(C3Nc4ccccc4C(=O)N3Cc3ccccc3)ccc2OC)cc1 (centres undefined) | / | / | 1% | / | / | / | / | / | /
COC(=O)c1ccccc1NC(=O)c1noc2c1CCC2 | ? | ? | 11µM* | ? | / | ? | 17µM* | -20% | 4.8µM*
C=CC1=C2C=C(C3CC3)N(Cc3ccccc3)C=C2C(=O)C(C)(OC(=O)c2ccco2)C1=O (centres undefined) | / | / | 7%[12.3 µM] | / | / | / | / | / | /
O=C(CN1CCN(C(=O)N2CCOCC2)CC1)Nc1cc(Cl)ccc1Cl | -8% | -6% | 7% | 2%[57.1 µM] | -7 | -9% | / | / | /
Cc1nn(-c2ccccc2)c2nc(-c3ccco3)cc(C(=O)O)c12 | ? | -10% | / | ? | ? | -23% | ? | -25% | -15%
O=C1c2ccccc2S(=O)(=O)c2cc(C(=O)N3CCN(c4ncccn4)CC3)ccc21 | -11% | / | / | 10% | -4 | -7% | / | / | /
O=C(CSc1nc2ccccc2o1)N/N=C/c1ccc(O)c(O)c1 | ? | 2% | / | 8.9µM* | -89* | ? | 2.7µM* | ? | 1.9µM*
Cc1ccc(NC(=O)/C=C\C(=O)O)c([N+](=O)[O-])c1 | -2% | 23% | 0% | 9% | -6 | -6% | / | / | /
COc1cc2nc(Nc3cccc(F)c3)nc(N)c2cc1OC | ? | 16% | 0% | -19% | -15 | 2% | / | / | /
C=CCN1C(=O)/C(=C/C=C2/N(CC)c3ccc(S(=O)(=O)N(C)C)cc3N2CC)SC1=S | ? | 6% | 7% | 5.3µM* | -14 | -16% | 9.6µM* | i | 9.6µM*
COc1cccc2c(SCC(=O)N/N=C/c3ccc(O)c(O)c3)cc(C)nc12 | ? | ? | ? | 20µM* | -5 | ? | 4.8µM* | ? | 4.8µM*
CN1/C(=C\C(=O)c2ccco2)C(C)(C)c2ccccc21 | -3% | 2% | -7% | ? | / | / | -14% | -15% | -1%
CCOC(=O)c1c(-c2ccc(F)cc2)csc1NC(=O)CN1C(=O)NC2(CCCCC2C)C1=O (centres undefined) | ? | 0% | 4% | ? | 20 | 1% | -7% | -5% | -12%
O=C(Nc1cc(S(=O)(=O)N2CCOCC2)ccc1N1CCCC1)c1ccc2c(c1)S(=O)(=O)c1ccccc1C2=O | -5% | -18% | 1% | -27% | -77* | 4% | / | / | / | ADP-Glo counter=-11%
O=[N+]([O-])c1c(NCCCO)cc(Sc2nc3ccccc3s2)c2nonc12 | 40µM* | ? | 6% | 19µM* | / | -4% | ? | -15% | ?
CCn1c(SCC(=O)NC(=O)NCc2ccco2)nc2sc(C)c(C)c2c1=O | 3% | ? | -9% | ? | -51* | 0% | / | / | / | ADP-Glo counter=1%
COc1ccc2nc(C)cc(SCC(=O)N/N=C/c3ccc(O)c(O)c3)c2c1 | ? | -2% | 8% | 14µM* | -14 | ? | 4.8µM* | ? | 6.1µM*
COc1cc2c(cc1NC(=O)CSc1nc3ccccc3[nH]1)oc1ccccc12 | -7% | 2% | 2% | ? | / | -6% | -23% | 25% | ?
COc1ccc(NC(=O)COC(=O)C(NC(=O)c2ccc(C)cc2)C(C)C)cn1 (centres undefined) | 6% | -5% | 3% | -4% | 1 | 0% | / | / | /

High-throughput results (PubChem BioAssay)
